Measured values: PubChem BioAssay (EPA / NIEHS)
Values joined by “and” are separate entries in the source; they are usually repeats but may differ in a detail not shown here. Equal values may be shown once. Some structures have more than one record in an assay (separate samples or runs), and their calls can disagree. Active and inactive are the calls of the source. The calls were made as follows: active = hit-call score of the fitted dose curve at least 0.9, where 1 is the maximum; inactive = score below 0.9.

Experiment: ATG_Ets_CIS: Attagene CIS-FACTORIAL HepG2 Assay for human Erythroblast Transformation Specific (ETS) (AID 2282941)
Details: HepG2 ETS cis-reporter transcription, actives raise or lower the signal
Method: ATG_CIS is a cell-based, multiplexed-readout assay that uses HepG2, a human liver cell line, with measurements taken at 24 hours after chemical dosing in a 24-well plate.ATG_Ets_CIS is one of 52 assay component(s) measured or calculated from the ATG_CIS assay. It is designed to make measurements of mRNA induction, a form of inducible reporter, as detected with fluorescence intensity signals by Reverse transcription polymerase chain reaction (RT-PCR) and Capillary electrophoresis technology.Data from the assay component ATG_Ets_CIS was analyzed into 1 assay endpoint. This assay endpoint, ATG_Ets_CIS, was analyzed with bidirectional fitting relative to DMSO as the negative control and baseline of activity. Using a type of inducible reporter, measures of mRNA for gain or loss-of-signal activity can be used to understand the reporter gene at the transcription factor-level as they relate to the gene ETS1. Furthermore, this assay endpoint can be referred to as a primary readout, because this assay has produced multiple assay endpoints where this one serves a reporter gene function. To generalize the intended target to other relatable targets, this assay endpoint is annotated to the dna binding intended target family, where the subfamily is winged helix-turn-helix.
Human liver HepG2 cells are transiently transfected with multiple reporter transcription units (MRTUs) in 6-well plates using FuGene 6 reagent (Roche; 3 ml FuGene/1 mg DNA). The MRTU constructs are regulated by a cis-regulating element (promoter). […] A major difference between the CIS and TRANS system is that in CIS activities of endogenous TFs are measured, whereas the TRANS assay evaluates changes in activities of exogenous, chimeric NR-Gal4 proteins. […] At the end of 24 hour incubation, total RNA was isolated using TriZol reagent (Invitrogen). The isolated RNA is then reverse-transcribed using oligo(dT) primer and Mo-MLV reverse transcriptase (Invitrogen) with DNAse I (Ambion) treatment for 30 min. The one-tenth of the produced cDNA was amplified by PCR using Taq DNA polymerase (Invitrogen) and two reporter sequence-specific primers. The PCR products were fluorescently labeled by primer extension with 6-arboxyfluorescein (6-FAM) 5'-labeled reporter sequence-specific primer (2 min at 95 C, 20 s at 68 C and 10 min at 72 C) and these products were digested with 5U of HpaI (New England Biolabs) for 2h at 37 C. The fragments were purified using Qiaquick PCR columns (Qiagen), analyzed on an ABI 3130xL genetic analyzer (Applied Biosystems) with peak positions identified by using a set of X-rhodamine (ROX)-labeled MapMarker1000 molecular weight standards (BioVentures). The raw capillary electrophoresis data was processed using Attagraph software (Attagene).

Row | SMILES | outcome | AC50
1 | Cc1nn(C)c(Oc2ccccc2)c1C=NOCc1ccc(C(=O)OC(C)(C)C)cc1 | inactive | –
2 | CCOC(=O)C(C)Oc1ccc(Oc2cnc3cc(Cl)ccc3n2)cc1 (stereo not given) | inactive | –
3 | c1ccc(Nc2ccccc2)cc1 | inactive | –
4 | CCOC(=O)C(C)Oc1ccc(Oc2nc3ccc(Cl)cc3o2)cc1 (stereo not given) | inactive | –
5 | OB(O)O | inactive | –
6 | N[C@@H](Cc1cc(I)c(Oc2ccc(O)c(I)c2)c(I)c1)C(=O)O | inactive | –
7 | COC(=O)c1ccccc1C(=O)O | inactive | –
8 | COC(=O)c1c(Cl)nn(C)c1S(=O)(=O)NC(=O)Nc1nc(OC)cc(OC)n1 | inactive | –
9 | CCC(O)=C1C(=O)CC(C(=O)O)CC1=O (stereo not given) | inactive | –
10 | CCCCC(CC)CN1C(=O)C2C3C=CC(C3)C2C1=O (stereo not given) | inactive | –
11 | COc1c(Cl)ccc(Cl)c1C(=O)O | inactive | –
12 | C[C@]12CC[C@@H]3c4ccc(O)cc4C[C@@H](CCCCCCCCCS(=O)CCCC(F)(F)C(F)(F)F)[C@H]3[C@@H]1CC[C@@H]2O (stereo not given in full) | inactive | –
13 | O=C(c1ccccc1)C1CCCCC1 | inactive | –
14 | CCCN(CCC)C(=O)SCC | inactive | –
15 | CCCN(CCC)c1c([N+](=O)[O-])cc(C(F)(F)F)c(N)c1[N+](=O)[O-] | inactive | –
16 | C#CCOC(=O)[C@@H](C)Oc1ccc(Oc2ncc(Cl)cc2F)cc1 | inactive | –
17 | CCCOC(=O)NCCCN(C)C | inactive | –
18 | CC1(C)C(C=C(Cl)Cl)C1C(=O)OCc1cccc(Oc2ccccc2)c1 (stereo not given) | inactive | –
19 | COC(=O)c1ccc(I)cc1S(=O)(=O)NC(=O)Nc1nc(C)nc(OC)n1 | inactive | –

Row | SMILES | outcome | AC50
20 | CC(=O)S[C@@H]1CC2=CC(=O)CC[C@]2(C)[C@H]2CC[C@@]3(C)[C@@H](CC[C@@]34CCC(=O)O4)[C@H]12 | inactive | 100 µM (active)
21 | O=C(c1ccc(O)cc1O)c1ccc(O)cc1O | inactive | –
22 | CCCCCOC(=O)COc1cc(N2C(=O)C3=C(CCCC3)C2=O)c(F)cc1Cl | inactive | –
23 | CCNc1nc(N)nc(Cl)n1 | inactive | –
24 | CCN(CC)C(=O)c1cccc(C)c1 | inactive | –
25 | CC(C)CCCCCCc1ccc(O)cc1 | inactive | 17.1 µM (active)
26 | CC(C)(C)[C@@H](O)[C@@H](Cc1ccc(Cl)cc1)n1cncn1 | – | 68.5 µM (active)
27 | COCCO | inactive | –
28 | COC(=O)c1cccc(C)c1S(=O)(=O)NC(=O)Nc1nc(OCC(F)(F)F)nc(N(C)C)n1 | inactive | –
29 | CCOC(=O)c1ccc(O)cc1 | inactive | –
30 | CCSC(=O)N(CC(C)C)CC(C)C | inactive | –
31 | Oc1ccc(C(c2ccc(O)cc2)C(Cl)(Cl)Cl)cc1 | inactive | –
32 | CC(C)(c1ccc(O)cc1)c1ccc(O)cc1 | inactive | 101 µM (active) and 33.7 µM (active)
33 | CCCCC(CC)COC(=O)c1ccccc1C(=O)O (stereo not given) | inactive | –
34 | CCCOC(=O)c1ccc(C(=O)OCCC)nc1 | inactive | –
35 | CSC(=O)c1cccc2nnsc12 | inactive | –
36 | CCCCOC(=O)[C@@H](C)Oc1ccc(Oc2ccc(C(F)(F)F)cn2)cc1 | inactive | –
37 | S=C([S-])NCCNC(=S)[S-].[Mn+2] | inactive | –
